# Bioassay records from PubChem.
# Sampled rows, rich in hits. Any-hit rate of the full collection: about 3%.
# Sm TGR block – qHTS Assay for the Inhibitors of Schistosoma Mansoni Peroxiredoxins; Potency, µM (titrated, usually from 114 µM), for inactives: at the highest dose activity change, negative = inhibition, most hits filed as inhibitors; purified TGR, DTNB reduction, TNB absorbance 405 nm; Schistosoma mansoni thioredoxin glutathione reductase (TGR), Q962Y6; hit rate 3% among 360,000; active means well fitted inhibition curve with a large enough effect; inconclusive means small, poorly fitted or top-dose-only effect; inactive means no such curve, though single readings can be large or run the other way; further: on the % scale 0 is the no-effect control and ±100 the full control effect; nearly all actives have a fitted effect of over 60% in size
#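 First, TGR (20 nM dispensed) and NADPH were mixed with compound. Second, a 15 min room-temperature incubation followed. Third, further NADPH and then DTNB were added to start the reaction. Finally, TNB absorbance was monitored kinetically.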
# SARS PLpro yeast – qHTS of Yeast-based Assay for SARS-CoV PLP. Potency, µM (doses to about 32.9 µM), without a hit: at the top dose activity, positive = growth rescue, hits mostly activators. hit rate 0.19% among 330,000. AID 485353, 2010. S. cerevisiae expressing SARS-CoV PLpro, growth rescue; calls by dose curve; further: 0% is about no effect; nearly all actives have a fitted effect of over 55% in size
# Active calls of the source: *; ? = inconclusive; . = no result shown. Potency means the concentration at half of the fitted maximal effect.
SMILES,Sm TGR block,SARS PLpro yeast
CCn1c2ccc(CC(=O)O)cc2c2cc(CC(=O)O)ccc21,-30%,2%
O=C(Cn1c(=O)n2nc(-c3ccccc3)nc2c2ccccc21)Nc1ccccc1C(F)(F)F,-14%,.
O=C(NNc1ccc([N+](=O)[O-])cc1)c1ccccc1Cl,?,-3%
CCOc1cc(CN2CCOCC2)cc(C(C)=O)c1,45µM*,1%
CCSc1ncc(Cl)c(C(=O)Nc2sc3c(c2C(=O)NCCCOC)CCCC3)n1,4%,.
O=C(Nc1ccccc1)Nc1nnc(Cc2ccccc2F)s1,?,-6%
O=C(NC1(C(F)(F)F)NC(=O)N(Cc2ccco2)C1=O)c1cccnc1 (centres undefined),35µM*,2%
Cc1cccc(OCC(=O)Nc2ccc(S(=O)(=O)N(Cc3ccccc3)c3ccccc3)cc2)c1,-1%,.
CCCN1CCC(=O)N([C@H](CSc2ccc(C)cc2)CC(C)C)CC1,40µM*,1%
COc1ccc(C2NC(=O)NC(O)(C(F)(F)F)C2C(=O)c2ccccc2)cc1OC (centres undefined),35µM*,4%
CCOC(=O)c1c(C)c(-c2ccccc2)n(CC(=O)NCCc2cccc(C)c2)c1C,-7%,.
Cc1ccoc1C(=O)NCCNC(=O)c1occc1C,5%,0%
O=C(CN1C(=O)COc2ccccc21)N(Cc1ccccc1)Cc1ccccn1,-13%,13%
COc1ccccc1OCC(=O)O,5%,3%
CC(NC(=O)C1CCN(S(=O)(=O)c2ccc(F)cc2)CC1)c1ccccc1 (centres undefined),-7%,.
O=C(O)c1ccccc1SC1CC(=O)N(c2ccc3c(c2)OCO3)C1=O (centres undefined),2.2µM*,-20%
COc1cccc(CNC(=O)c2cc(-c3ccc(Cl)cc3)n[nH]2)c1,-14%,.
COc1ccc(OC)c(CCNC(=O)c2sc3nc4n(c(=O)c3c2C)CCC4)c1,13%,0%
COc1ccc(N2CCN(CC(=O)c3ccc(Cl)cc3)CC2)cc1,11µM*,0%
CCN(CC)c1ccc(/C=C2\SC(=O)N(C(C)C)C2=O)o1,1.8µM*,-4%
CCC(CC)C(=O)Nc1cccc(-c2nc3ncccn3c2C)c1,7%,.
COc1ccc(C2=NOC3(CC(=O)N(c4ccc(F)cc4)C3=O)C2)cc1 (centres undefined),20µM*,0%
COc1ccc(CNC(=O)CN(C)c2nn3c(=O)cc(C)nc3s2)cc1,-7%,.
COC(=O)[C@@]1(C)[C@H]2C(=O)N(Cc3ccccc3)C(=O)[C@H]2[C@H]2CN=C(SCc3ccccc3)N21,.,29%
CN(C)CCCn1c(=O)n(CCc2ccccc2)c(=O)c2c3c(sc21)CCCCC3,12%,1%
SMILES,Sm TGR block,SARS PLpro yeast
CCC(=O)OC1=CN(Cc2ccccc2)S(=O)(=O)c2ccccc21,-9%,.
Cc1ccccc1Cn1c2ccccc2c2cnn(CC(=O)NCCc3ccccc3)c(=O)c21,-7%,.
COc1ccccc1Cn1cc(C(=O)c2ccc(C)cc2)c(=O)c2cc(C)ccc21,1%,.
CS(=O)(=O)c1ccc(S(=O)CC(=O)Oc2ccc(Cl)cc2)c([N+](=O)[O-])c1 (centres undefined),1.6µM*,0%
O=C(O)C1=C[C@@H](C2CCCCC2)C[C@@H](OCc2ccc(CO)cc2)O1,-3%,-1%
COc1cc(C2Nc3cccc4cccc(c34)N2)ccc1OC(C)=O,?,2%
COc1ccc2c(c1)Cc1sc(NC(=O)c3ccco3)nc1-2,-4%,-9%
CN(C)CCCN(C(=O)CCOc1ccccc1)c1nc2c(F)cccc2s1,0.4µM*,-9%
CCOC(=O)C1=C(Cc2ccc(Cl)cc2)C(=O)c2ccccc2C1=O,3.5µM*,-27%
Cc1cc(C)c2c(=O)cc(C(=O)Nc3c(C)n(C)n(-c4ccccc4)c3=O)oc2c1,20%,.
Cc1ccc(CNC(=O)c2ccc(-c3nc(CS(=O)(=O)c4ccc(C)cc4)c(C)o3)cc2)cc1,-14%,.
COc1ccc(N2CCN(C(=O)c3cc(S(=O)(=O)N4CCCCCC4)cn3C)CC2)cc1,0%,.
COc1cccc(CCNC(=O)c2cnc3sc(N4CCCC4)nn3c2=O)c1,1%,.
CC(CNC(=O)c1nnc(Cc2ccc(F)cc2)o1)c1ccccc1 (centres undefined),-2%,.
O=C(NCc1ccccc1)c1ccc2c(c1)N(Cc1ccccc1F)C(=O)c1ccccc1S2=O (centres undefined),5%,.
CCC1CN(C(=O)N2CCC(C(=O)N3CCN(c4ccccc4)CC3)CC2)c2ccccc2O1 (centres undefined),-3%,.
COc1ccc(C(=O)NC(=S)Nc2ccc(N3CCOCC3)cc2)cc1Cl,20µM*,28%
CCOC(=O)c1ccc(N2C(=O)CC(Sc3nnc(C)s3)C2=O)cc1 (centres undefined),4.5µM*,-38%
O=C(N/N=C/c1ccccn1)c1ccc(Cl)cc1,3%,20%
CCOC(=O)N1CCN(c2cc(N(C)CCO)c([N+](=O)[O-])c3nonc23)CC1,35µM*,1%
COC(=O)c1c(-c2cccs2)csc1NC(=O)c1ccc(C(C)(C)C)cc1,0%,.
CN(C1CCCCC1)S(=O)(=O)c1ccc2c(c1)c(=O)c(C(=O)NCCc1ccccc1)cn2C,1%,.
CCOc1ccccc1NC(=O)CSc1nnc(-c2ccccn2)n1Cc1ccco1,?,0%
N#CC1=C2SCN(Cc3ccco3)CN2C(=O)CC1c1ccccc1F (centres undefined),?,-4%
O=C(/C=C/c1ccco1)NC(=S)Nc1cccc(C(=O)O)c1,4.5µM*,4%
SMILES,Sm TGR block,SARS PLpro yeast
Cc1ccc(COC(=O)c2ccc(-c3nnn(Cc4ccc(C)cc4)n3)cc2)cc1,15%,.
CCOc1ccc(-n2c(=O)c3c(C)c(C)sc3n(CC(=O)Nc3ccc(CC)cc3)c2=O)cc1,1%,.
CN1CCN(C(CNC(=O)C(=O)Nc2ccccc2)c2ccc3c(c2)OCO3)CC1 (centres undefined),-5%,.
CCOC(=O)c1ccc(NC(=O)CC2C(=O)N(c3ccc(C)cc3)C(=O)N2C2CCCC2)cc1 (centres undefined),1%,.
CC1(C)Cc2c(sc3c2C(=O)NC(c2cccnc2)N3)CO1 (centres undefined),-33%,1%
CCOc1ccc(CNC(=O)c2cc3ccccn3n2)cc1OC,-1%,.
C=CCOc1cccc(C2C(C(=O)c3ccc(C)o3)=C(O)C(=O)N2CCN(C)C)c1 (centres undefined),35µM*,1%
O=C(Nc1ccc2oc(-c3cccnc3)nc2c1)c1ccc(Br)cc1,0%,.
COc1ccc(NC(=O)CCNS(=O)(=O)c2cccc(C(C)=O)c2)cc1S(N)(=O)=O,1%,1%
C/C(=N\NC(=O)c1ccc(-c2ccccc2)cc1)c1ccco1,-4%,-4%
CC(=O)c1sc(NC(=O)C2(F)C(F)(F)C(F)(F)C(F)(F)C(F)(F)C2(F)F)nc1C,50µM*,-31%
CCc1ccc(CNC(=O)c2cnc(N3CCCCC3)c3ccccc23)cc1,-4%,.
O=C(O)CSc1nnc(-c2ccccc2O)n1Cc1ccccc1,0%,7%
Cc1occc1C(=O)NCc1ccc(C(=O)O)o1,40µM*,14%
CCOC(=O)c1noc2ncnc(Nc3cccc(OC)c3)c12,-1%,.
Cc1cc(C)c2[nH]c(=O)c(CN(Cc3ccco3)C(=O)C3CCCO3)cc2c1 (centres undefined),25µM*,5%
COc1ccc(C(=O)c2ncc(C(F)(F)F)cc2Cl)cc1,2%,1%
CSc1nc(O)c(C(c2ccc(C)cc2)c2c(O)nc(SC)[nH]c2=O)c(=O)[nH]1,45µM*,10%
C=C(C)C(=O)Nc1cccc(C2=NOC3(C2)C[C@@H](C(N)=O)N(C(=O)/C=C/C=C/C)C3)c1 (some centres undefined),8.9µM*,2%
COc1ccc(-c2cccc(NS(=O)(=O)c3cc(C)c(Cl)cc3C)c2)nn1,-3%,.
